Laboratory results: PubChem BioAssay (NCI)
This is part of a sample that, as a whole, favours compounds with a hit. Of some 83,000 tested, about 20% had one in any assay.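 Percent growth is the endpoint: 0 to 100 indicates growth inhibition (40 means 60% inhibition), 0 means no net growth, and negative values indicate cell death.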 Values without a mark were called inactive. Active and inactive are the calls of the source. How the source made its calls: active means growth percent below 10; inactive means the rest.

Tests used:
Assay in all cases: NCI-60 one-dose screen, 48 h (100 = growth as untreated, 0 = no growth, -100 = all killed)
Details in all cases: 10 µM unless noted
[1] = tested on: T-47D breast
[2] = tested on: BT-549 breast
[3] = tested on: MDA-MB-435 melanoma
[4] = tested on: SW-620 colon
[5] = tested on: MCF7 breast
[6] = tested on: HCT-116 colon
[7] = tested on: HCC-2998 colon
[8] = tested on: KM12 colon

Row | Compound | growth [1] | growth [2] | growth [3] | growth [4] | growth [5] | growth [6] | growth [7] | growth [8]
1 | COc1ccc2c(Nc3ccc(NS(C)(=O)=O)cc3)c3ccccc3nc2c1 | 2.85% (active) | 49.9% | -11.1% (active) | -31% (active) | 11.1% | 2.19% (active) | -60.9% (active) | -13.2% (active)
2 | Cc1ccc(C2CC(c3cccc(Nc4ccncc4)c3)=NN2c2ccc(Cl)cc2)cc1 (stereo unspecified) | -47.9% (active) | 96.5% | -84.7% (active) | -46.9% (active) | -73.4% (active) | -80.1% (active) | -93.4% (active) | -89.3% (active)
3 | COc1ccc(-c2nc(SC)nc(N3CCOCC3)c2C#N)cc1 | 72.9% | 83.7% | 99.3% | 103% | 90.6% | 103% | 99.7% | 99.9%
4 | O=C1Nc2c(ccc(Cl)c2Cl)/C1=C/c1ccc([N+](=O)[O-])cc1 | 85.3% | 87.4% | 93% | 100% | 90.4% | 76.9% | 108% | 110%
5 | c1ccc(C2CC(c3cccc(Nc4ccncc4)c3)=NN2c2ccccc2)cc1 (stereo unspecified) | 92.1% | 92.7% | 15.3% | -44.4% (active) | 14.4% | -67.1% (active) | 3.07% (active) | 44.7%
6 | CN1CCN(C(=O)[C@]2(C)CC[C@]3(C)CC[C@]4(C)C(=CC(=O)[C@@H]5[C@@]6(C)CCC(=O)NC(C)(C)[C@@H]6CC[C@]54C)[C@@H]3C2)CC1 | 79.9% | 87.2% | 100% | 96.4% | 91.8% | 93.1% | 113% | 98.1%
7 | CC[N+](CC)(CCCC(C)[N+]1(Cc2ccccc2)C(C)=CC=C1C)Cc1ccccc1 (stereo unspecified) | 77.7% | 82.9% | 82.8% | 89% | 81% | 47.6% | 80.8% | 81.7%
8 | COc1cc(Nc2cc(O)c3c(=O)cc(-c4ccccc4)oc3c2)cc(OC)c1 | 55.2% | 80.2% | 4.04% (active) | 24.9% | 23.5% | 13% | 32.4% | 21%
9 | N#Cc1cc(-c2nc3ccccc3s2)c(=O)n(NS(=O)(=O)c2ccc(Cl)cc2)c1N | 96.6% | 105% | 101% | 97.7% | 99.9% | 98.5% | 111% | 102%
10 | COc1ccc(-c2nn(Cc3ccccc3)c3c2-c2oncc2CC3)cc1OC | 84.8% | 92.7% | 95.2% | 118% | 87.7% | 107% | 107% | 99.6%
11 | c1cnc2nc3c(cc2c1)oc1ccccc13 | 100% | 98.8% | 103% | 99.4% | 86.6% | 101% | 100% | 98.2%
12 | O=C(c1ccccc1)N1N=C(c2ccc(-n3ccc(C(F)(F)F)n3)cc2)CC1c1ccc[nH]1 (stereo unspecified) | 73.5% | 116% | 96% | 98.9% | 91.5% | 93.7% | 115% | 79.7%
13 | Cc1cc(Nc2cccc(C(F)(F)F)c2)n2c(nc3ccccc32)c1C#N | 8.68% (active) | 19.4% | 45.5% | 23.8% | 36.3% | 39.6% | 46.3% | 20.9%
14 | Cc1[nH]c(C(=O)Nc2ccccc2OCc2cccc(C(=O)NCCN)c2)c(Cl)c1Cl | 46.5% | 97.2% | 69.1% | 3.75% (active) | 14.7% | 7.52% (active) | 84.4% | 64.1%
15 | C#CCn1cc(C=C2C(=O)NC(=S)NC2=O)c2cc(Cl)ccc21 | 76.6% | 24.6% | 15% | -27.5% (active) | 10.6% | 2.51% (active) | -4.98% (active) | 14.4%
16 | CCOC(=O)c1c(C)nc2c(c1N)C(=O)C(=O)N2Cc1ccc(C(F)(F)F)cc1 | 44% | 53.4% | 6.09% (active) | 35.6% | 11.7% | 27.2% | 98.1% | 27.8%

Row | Compound | growth [1] | growth [2] | growth [3] | growth [4] | growth [5] | growth [6] | growth [7] | growth [8]
17 | O=C(N/N=C/c1ccc(O)c(O)c1)c1sc2ccccc2c1Cl | 62.3% | 84.4% | 88.7% | 75.2% | 54.4% | 80% | 96.5% | 89%
18 | NC(=O)c1ccc[n+](CC(=O)N2CCN(c3cc4c(cc3F)c(=O)c(C(=O)O)cn4C3CC3)CC2)c1 | 99.1% | 87.3% | 75.2% | 6.58% (active) | 62.4% | 37.1% | 115% | 90.1%
19 | O=S(=O)(NCCCNc1nccc(-c2c(-c3ccccc3)nc3occn23)n1)c1ccc(Cl)cc1 | 58.9% | 104% | 64.3% | 108% | 60.5% | 68.4% | 102% | 95.7%
20 | CN(C)C(=O)OCc1nc2c(N3CCOCC3)nc(-c3ccccc3)nc2n1C | -50.3% (active) | -31.1% (active) | -89.1% (active) | -77.7% (active) | -60% (active) | -56.6% (active) | -78.3% (active) | -65.6% (active)
21 | CC(=O)c1c[nH]c2ccc(-c3ccnc(Nc4ccc(NC(=O)c5cccc(F)c5)c(CN5CCOCC5)c4)n3)cc12 | -5.6% (active) | -7.43% (active) | -6.37% (active) | 0.335% (active) | -0.0693% (active) | 2.26% (active) | 1.41% (active) | -7.43% (active)
22 | CCN(CC)CCOC(COc1cc(C)cc(C)c1)COc1cc(C)cc(C)c1 | 18.8% | 50.9% | 19.5% | 24.1% | 17.5% | 7.06% (active) | 16.8% | 31.7%
23 | COc1ccc(C(O)c2cc3c(N)c(C(=O)Nc4ccc(Cl)cc4)sc3nc2C)cc1 (stereo unspecified) | 37.4% | 66.4% | -52.5% (active) | 27.1% | 16.6% | 21.7% | 23% | 9.89% (active)
24 | CCCNC(=O)Oc1ccc(/C(=C(\C)c2ccccc2)c2ccc(OCCN3CCCCC3)cc2)cc1 | 38.7% | 69.8% | 78.8% | 80.8% | 27.9% | 46.5% | 86.9% | 58.9%
25 | COc1ccc2c(/C=C3/C(=O)NC(=S)NC3C)cc(=O)oc2c1 (stereo unspecified) | 88% | 103% | 102% | 103% | 90.1% | 95.6% | 96% | 99.7%
26 | O=C(NNc1nc(Cl)nc(N2CCN(C(c3ccccc3)c3ccccc3)CC2)n1)c1ccccc1 | 54.8% | 7.6% (active) | 58.7% | -40.7% (active) | 82.5% | -23.9% (active) | -24.5% (active) | 76.9%
27 | COc1ccc(C2CC(c3cccc(Nc4ccncc4)c3)=NN2c2cc(Cl)cc(Cl)c2)cc1 (stereo unspecified) | 73.8% | 109% | -77.1% (active) | -87.5% (active) | -31.7% (active) | 83.9% | -46.5% (active) | -80% (active)
28 | CNC(=O)c1c(NC(=O)c2ccc(C(C)C)cc2)sc2c(CN(C)C)c(O)ccc12 | 80.6% | 87.9% | 89.8% | 17.2% | 68.6% | 46.1% | 55.4% | 66.2%
29 | CN(C)C(C(N)=O)c1ccc(Cl)cc1 (stereo unspecified) | 102% | 100% | 101% | 104% | 106% | 94.9% | 102% | 102%
30 | CC(=O)O[C@]1(C(C)=O)CC[C@H]2[C@@H]3C=C(Cl)C4=CC(=O)CC[C@]4(C)[C@H]3CC[C@@]21C | 97.1% | 94.5% | 113% | 115% | 112% | 96.7% | 103% | 109%
31 | CCOC(=O)c1c(O)cc(-c2ccccc2)cc1-c1sc(N(C)Cc2ccccc2)nc1Cl | 93.5% | 42.7% | 101% | 96.5% | 94% | -85.6% (active) | 103% | 104%
32 | COC(=O)Nc1nc2ccc(C(=O)c3cccc(I)c3)cc2[nH]1 | 63.8% | 6.76% (active) | -35.8% (active) | 21.3% | 17.6% | 9.66% (active) | 18.3% | 7.58% (active)
